# Assay results published in PubChem BioAssay (NCI).
# The panel holds about 79,000 compounds, 15% with a hit somewhere; the sample as a whole holds those more often. Values without a mark were called inactive. Active and inactive are the calls of the source. No stated cut-off is given here; in the data, active means growth inhibition above about 70%; inactive means the rest.
# Test: NCI Yeast Anticancer Drug Screen. Data for the CLN2oe strain (AID 163);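 further: 0% = growth of vehicle-only control cultures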
# Conditions: S. cerevisiae CLN2oe strain, active compounds read high
# Experimental: Growth inhibition of yeast strains with defined genetic alterations is measured as a screen for potential anti-cancer activity. Selected strains with alterations in DNA damage repair or cell cycle control were exposed to compounds and growth inhibition was measured relative to vehicle treated controls. The strain used in this assay is CLN2oe
Structure (SMILES),growth inhibition (at 1.2 µM),growth inhibition (at 3.7 µM),growth inhibition (at 11.0 µM),growth inhibition (at 33.0 µM),growth inhibition (at 100.0 µM)
CC(=O)O/N=C1C=C/C(=C(/C#N)c2ccccc2)C=C/1C,-6%,0%,16%,99% (active),96% (active)
CC1(C2CC2)C(C#N)(C#N)C1(C#N)C#N,-2%,8%,16%,21%,53%
CCCCCCC1OCC(O)C(OCCCC)O1 (stereo not given),-5%,-3%,-12%,-8%,-7%
Cc1cc(C)c(S(=O)(=O)c2ccc(Cl)cc2)c(C)c1,-8%,-15%,-22%,-13%,-2%
C=CCNC1=C2C[C@@H](C)C[C@H](OC)[C@H](O)[C@@H](C)/C=C(\C)[C@H](OC(N)=O)[C@@H](OC)/C=C\C=C(/C)C(=O)NC(=CC1=O)C2=O,-60%,-43%,80% (active),96% (active),27%
S=C(NCc1ccccn1)N/N=C/c1ccccn1,97% (active),99% (active),99% (active),99% (active),99% (active)
OC1(c2ccccc2)C2CC=CC2C1(c1ccccc1)c1ccccc1 (stereo not given),2%,8%,2%,-7%,10%
O=C(c1ccccc1)[C@H]1Nc2ccc(Cl)cc2[C@H]2OCCC[C@@H]12,-14%,2%,-10%,23%,85% (active)
